Assay outcomes (PubChem)
Most compounds without a hit are left out; they make up all but 13% or so of the library.
HCV inhibitor: HCV inhibition. 340,000 tested, 3.4% active. Potency, µM (series often up to 41.8 µM), for inactives: at the top dose activity change, negative = inhibition, hits mostly inhibitors. AID 651820. Huh7.5.1 HCVcc-Cre infection, luciferase reporter, 44 h; active = well fitted inhibition curve with a large enough effect; inconclusive = small, poorly fitted or top-dose-only effect, or another doubt; inactive = no such curve, though single readings can be large or run the other way; note: potency is the fitted concentration of half-maximal effect; % is set by controls: 0 for no effect and ±100 for the full control effect
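Antiviral activity was scored by luciferase reporter output from cells infected with HCVcc-Cre (~0.5 moi) in presence of compound, 44 h infection period, cells seeded 1,000/well 4 h prior.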
Marburg entry inh: Marburg virus entry inhibition; 300,000 tested, 1.8% active; Potency, µM (highest dose often 37.8 µM), for the others: at the highest dose activity change, negative = inhibition, most hits filed as inhibitors; AID 540276; Marburg virus pseudotyped entry inhibition, cell reporter; calls by dose curve; tested in HEK293 cells; note: potency is the fitted concentration of half-maximal effect; % is set by controls: 0 for no effect and ±100 for the full control effect
Shiga inhibitor: blocks Shiga toxin action in Vero cells; inhibition, % at 38.7 µM; 290,000 tested, 9.2% active; Vero cells, Shiga toxin protein synthesis inhibition reporter; in the data active = inhibition mostly above about 28%, no sharp cut-off; inactive = mostly below about 43%; note: 0% is about no effect
Cycloheximide cs: affects cycloheximide protein synthesis inhibition readout, counter-screen. cell reporter, cycloheximide protein synthesis inhibition counterscreen. max response, %. 300,000 tested, 12% active. AID 2314; in the data active = max response mostly above about 13%, no sharp cut-off; inactive = mostly below about 14%; note: read at 38.3 µM for the half of the compounds with a filed dose; 0% is about no effect
Lassa entry inh: inhibitors of Lassa virus binding or cell entry; Lassa virus pseudotype entry inhibition, cell reporter; Potency, µM (highest dose often 37.9 µM), for inactives: at the highest dose activity change, negative = inhibition, usual class: inhibitors; 300,000 tested, 1.2% active; calls by dose curve; tested in HEK293 cells; note: potency is the fitted concentration of half-maximal effect; % is set by controls: 0 for no effect and ±100 for the full control effect; nearly all actives have a fitted effect of over 50% in size
FMDV antiviral: antivirals against foot and mouth disease virus; AID 1159524; Potency, µM (series often up to 57.9 µM), for the others: at the top dose activity change, negative = inhibition, usual class: inhibitors; 410,000 tested, 1.2% active; FMDV antiviral cell-based qHTS; calls by dose curve; tested in HEK293T cells; note: read-out not given here; potency is the fitted concentration of half-maximal effect; % is set by controls: 0 for no effect and ±100 for the full control effect; nearly all actives have a fitted effect of over 45% in size
Active calls of the source: *; ? = inconclusive; · = no result given; [ ] = remark or other dose.

SMILES	HCV inhibitor	Marburg entry inh	Shiga inhibitor	Cycloheximide cs	Lassa entry inh	FMDV antiviral
COc1cc(CN2CC(=O)N(c3cccc(Cl)c3C)C2=S)cc(OC)c1OC	-20%	·	-10	-4	·	?
CCN1CCN(C(c2ccc(SC)cc2)c2c(O)cc(C)n(Cc3ccco3)c2=O)CC1 (centres undefined)	·	·	·	·	-2%[46.1 µM]	-16%
O=C(O)c1cc(N/C(=N\S(=O)(=O)c2ccc(F)cc2)c2ccccc2)ccc1O	17%	10%	·	·	5%	-8%
CCOc1ccccc1NC(=O)C(Cc1ccccc1)NS(=O)(=O)c1ccc2c(c1)oc(=O)n2C (centres undefined)	·	4%[46.1 µM]	·	·	7%[46.1 µM]	4%
CCC(C)NC(=O)C1CCN(S(=O)(=O)CC)CC1 (centres undefined)	24%	?	-7	5	0%	·
COc1ccc(/C(N)=N/OC(=O)CCc2ccccc2)cc1OC	-25%	·	60	27*	·	6%
CN(C)C=Nc1ccccc1C1C=NNC1=O (centres undefined)	·	·	52*	23*	·	·
COc1ccc(C(=O)N=c2sc3c(C)ccc(OC)c3n2C)cc1OC	16µM*	·	27	12	·	44%
CN(C)CCCN(C(=O)c1cccs1)c1nc2ccc(F)cc2s1	·	·	·	·	22%[46.1 µM]	-12%
CCCC(=O)C1C(=O)CC(CC(C)SCC)CC1=O (centres undefined)	22%	1%	-10	-4	?	·
CC1(C)C/C(=N\O)c2cc3c(nc2C1)CCCC3	-24%	0%	-19	-1	2%	9%
O=C(NCCc1cccnc1)C1CCC(=O)N(Cc2cccc(C(F)(F)F)c2)C1 (centres undefined)	·	-4%	6	-3	7%	-6%
c1ccc2c(Oc3ccc4c(c3)OCO4)nncc2c1	-2%	?	76*	29*	-9%	-11%
COc1cccc(OC)c1OCCN1CCC(C(=O)NC(c2ccccc2)c2ncccc2C)CC1 (centres undefined)	·	·	·	·	·	-11%
O=C(CN1C(=O)CSC1=O)NC1CCCCC1	1%	-4%	-3	-3	7%	-17%
Cc1ccc(CN2CCSc3ccc(C(=O)NCCc4ccccc4)cc32)cc1	·	0%[46.1 µM]	·	·	0%[46.1 µM]	69%
Cc1cc2nc(-c3cc(N4CCOCC4)ccc3[N+](=O)[O-])ccn2n1	?	6%[46.1 µM]	-5	-10	9%	-5%
CCOC(=O)NCc1ccc2[nH]c(C)cc2c1	9%	·	24*	18*	·	?
CC(C)Sc1nnc(Nc2ccccc2)s1	20%	?	143*	37*	1%	18%
Brc1cc2c(cc1Br)OCCOCCOCCOCCO2	-9%	16%[46.1 µM]	-9	-4	6%	0%
CCSc1nsc(NC(=O)Nc2cccc(OC)c2)n1	-18%	11µM*	·	29*	?	-26%
Cc1ccc2nc(-c3cccnc3SCC(=O)N3c4ccccc4CC3C)[nH]c2c1 (centres undefined)	?	?	136*	31*	-7%	?
CCOC(=O)/C=C1\CC(=O)Nc2cc(C)c(C)cc2N1	9%	-2%	12	7	-5%	19%
O=c1c2ccccc2nc(-c2ccco2)n1/N=C/c1ccco1	-17%	-15%	55	16*	0%	-2%
CCc1cccc(NC(=O)c2sc3nc4n(c(=O)c3c2C)CCC4)c1	-23%	·	73*	28*	·	17%
CC1CCc2nc3ccccc3c(C(=O)OCC(=O)N(C)C3CCS(=O)(=O)C3)c2C1 (centres undefined)	?	-11%[46.1 µM]	13	5	5%	-13%
Cn1c2ccccc2c(=O)c2cc(C#Cc3ccsc3)ccc21	10%	·	17	9.3*	·	26%
CCCCc1nc2cc(C(=O)N3CCCC(OCCC)C3)ccc2o1 (centres undefined)	5%	·	103*	48*	·	-2%
